# Test results: PubChem BioAssay (EPA / NIEHS)
# “And” between values parts separate entries of the source, which are not always exact repeats. Equal values may be shown once. Results filed as inconclusive are left out. The source holds several records for some structures; these can differ, active in one and inactive in another. The source made the active and inactive calls. Rule for the calls, unless noted: active = hit-call score of the fitted dose curve at least 0.9, where 1 is the maximum; inconclusive = response in the unintended direction; inactive = score below 0.9.
# Columns and labels:
# [1] = read-out: Thyroid Hormone Responsive (THRSP), THRSP (gene 7069); assay: LTEA_HepaRG_THRSP: Life Technologies and Expression Analysis (LTEA) Assay for Thyroid Hormone Responsive (THRSP) using HepaRG (AID 2283536; active = hit-call score of the fitted dose curve at least 0.9, where 1 is the maximum; inactive = score below 0.9); conditions: mRNA level, 48 h; actives raise or lower the signal
# Method in brief: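 qRT-PCR read-out (Fluidigm TaqMan), housekeeping-normalized (ACTB/GAPDH/POLR2A). HepaRG, 48 h chemical exposure, 8-pt half-log series from 100 uM in 0.5% DMSO, duplicates. Bidirectional curve fit vs 0.5% DMSO baseline.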
# [2] = read-out: Cellular tumor antigen p53 (Homo sapiens) (UniProt P04637); assay: LTEA_HepaRG_TP53: Life Technologies and Expression Analysis (LTEA) Assay for Tumor Protein P53 (TP53) using HepaRG (AID 2283537; active = hit-call score of the fitted dose curve at least 0.9, where 1 is the maximum; inactive = score below 0.9); conditions: mRNA level, 48 h; actives raise or lower the signal
# Method in brief: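 Gain or loss of TP53 mRNA signal is scored relative to 0.5% DMSO after 48 h chemical treatment of HepaRG liver cells, tested in duplicate at eight half-log concentrations up to 100 uM.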
# [3] = read-out: UDP glucuronosyltransferase (UGT1A1), UGT1A1 (gene 54658); assay: LTEA_HepaRG_UGT1A1: Life Technologies and Expression Analysis (LTEA) Assay for UDP glucuronosyltransferase (UGT1A1) using HepaRG (AID 2283538; active = hit-call score of the fitted dose curve at least 0.9, where 1 is the maximum; inactive = score below 0.9); conditions: mRNA level, 48 h; actives raise or lower the signal
# Method in brief: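 mRNA induction or loss of UGT1A1, by TaqMan qRT-PCR, in duplicate HepaRG wells after 48 h exposure to half-log dilutions topping at 100 uM; DMSO (0.5%) served as baseline.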
# [4] = read-out: UDP glucuronosyltransferase (UGT1A6), UGT1A6 (gene 54578); assay: LTEA_HepaRG_UGT1A6: Life Technologies and Expression Analysis (LTEA) Assay for UDP glucuronosyltransferase (UGT1A6) using HepaRG (AID 2283539; active = hit-call score of the fitted dose curve at least 0.9, where 1 is the maximum; inactive = score below 0.9); conditions: mRNA level, 48 h; actives raise or lower the signal
# Method in brief: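 Measures mRNA change in HepaRG hepatic cells exposed 48 h to chemicals (eight-point, maximum 100 uM, 0.5% DMSO vehicle) in serum-free induction medium. Expression normalized to endogenous controls; DMSO served as negative control and baseline.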
# [5] = read-out: X-box binding protein 1 (XBP1), XBP1 (gene 7494); assay: LTEA_HepaRG_XBP1: Life Technologies and Expression Analysis (LTEA) Assay for X-box binding protein 1 (XBP1) using HepaRG (AID 2283540; active = hit-call score of the fitted dose curve at least 0.9, where 1 is the maximum; inactive = score below 0.9); conditions: mRNA level, 48 h; actives raise or lower the signal
# Method in brief: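 Eight concentrations (half-log, highest 100 uM, 0.5% DMSO) tested in duplicate on HepaRG cells over 48 h in serum-free induction medium; qRT-PCR of XBP1 normalised to ACTB, GAPDH, POLR2A.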
# [6] = LTEA_HepaRG_LDH_cytotoxicity: Cytotoxicity Assessment in the Life Technologies and Expression Analysis (LTEA) Assay (AID 2283563);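 for AC50: LDH activity released into spent culture medium as a marker of cell death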
# Method in brief: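 Spent-medium LDH after 48 h chemical exposure of HepaRG cells in serum-free induction medium; eight concentrations, half-log dilutions from 100 uM, duplicate wells, fitted upward relative to 0.5% DMSO.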
# [7] = TOX21_p53_BLA_p2_viability: Viability Assessment in the Tox21 HCT-116 p53 Agonism Beta-lactamase Assay, Phase 2 (AID 2283591);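 note: compound exposure lasted 16 h at 37 °C; actives lower the ATP signal meaning cytotoxicity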
# Method in brief: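 HCT116 p53-bla cells, 4000/well, dosed after 5 h plating (217-fold dilution of DMSO stocks) and incubated 16 h at 37C. Viability taken as cellular ATP by CellTiter-Glo luminescence after 30 min RT; signal loss marks cytotoxicity.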
# [8] = molecular target: Cellular tumor antigen p53 (Homo sapiens) (UniProt P04637); assay: TOX21_p53_BLA_p2_ratio: Tox21 HCT-116 p53 Agonism Beta-lactamase Assay, Ratio, Phase 2 (AID 2283592)
# Method in brief: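 DMSO-normalized, positive-direction endpoint derived from the 460 nm/530 nm FRET ratio in HCT116 p53 beta-lactamase reporter cells exposed 16 h at 37C and loaded with CCF4-AM for 2 h.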
# [9] = TOX21_p53_BLA_p3_viability: Viability Assessment in the Tox21 HCT-116 p53 Agonism Beta-lactamase Assay, Phase 3 (AID 2283593);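 note: cells exposed to compound for 16 h before reading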
# Method in brief: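 HCT116 cells, 4000/well, dosed 5 h after plating by pin transfer (217-fold dilution from DMSO stock) and incubated 16 h at 37C, 5% CO2. Viability read as ATP luminescence with CellTiter-Glo after 30 min at room temperature.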
# [10] = ATG_XTT_Cytotoxicity: Cytotoxicity Assessment in the Attagene TRANS-FACTORIAL HepG2 Assay (AID 2283584);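 for AC50: XTT signal for cell number as viability in transfected HepG2 cells; cells exposed to compound for 24 h before reading; active means loss of viability signal versus DMSO baseline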
# Method in brief: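 24 h chemical exposure of reporter-transfected HepG2; XTT signal loss vs DMSO indicates cytotoxicity.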
# Sequence of Cellular tumor antigen p53 (Homo sapiens) (P04637 whole entry, looked up): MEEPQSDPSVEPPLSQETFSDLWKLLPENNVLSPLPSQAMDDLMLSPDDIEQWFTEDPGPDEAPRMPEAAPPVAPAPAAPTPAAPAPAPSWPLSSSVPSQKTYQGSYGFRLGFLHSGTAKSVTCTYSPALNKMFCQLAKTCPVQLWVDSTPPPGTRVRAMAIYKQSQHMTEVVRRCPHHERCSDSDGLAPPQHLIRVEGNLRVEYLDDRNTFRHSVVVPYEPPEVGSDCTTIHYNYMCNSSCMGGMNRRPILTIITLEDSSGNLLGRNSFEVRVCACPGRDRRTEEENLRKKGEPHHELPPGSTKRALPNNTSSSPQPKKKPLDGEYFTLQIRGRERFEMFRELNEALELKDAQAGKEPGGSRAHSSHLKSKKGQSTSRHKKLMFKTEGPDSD
smiles,measurement,setting,value
NC(=O)c1nc(-c2cccc(-c3cc(F)ccc3OCC(F)(F)C(F)(F)F)c2)n[nH]1,outcome,[1],inactive
same,outcome,[2],inactive
same,AC50,[3],15.8 µM (active)
same,AC50,[4],50 µM (active)
same,outcome,[5],inactive
same,AC50,[6],76.1 µM (active)
same,AC50,[7],65.9 µM (active)
same,AC50,[8],79.6 µM (active)
same,AC50,[9],74 µM (active)
Clc1cc(Cl)c2c(c1)N=C1CCCCCN1C2,outcome,[1],inactive
same,outcome,[2],inactive
same,outcome,[3],inactive
same,outcome,[4],inactive
same,outcome,[5],inactive
same,outcome,[6],inactive
same,outcome,[7],inactive
same,outcome,[8],inactive
same,outcome,[9],inactive
CN1C(=O)N(c2ccccc2Br)Cc2cnc(Nc3ccc4c(c3)OCC(CO)O4)nc21 (stereo not given),outcome,[1],inactive
same,outcome,[2],inactive
same,AC50,[3],85.6 µM (active)
same,AC50,[4],81.5 µM (active)
same,outcome,[5],inactive
same,AC50,[6],67.9 µM (active)
same,AC50,[7],70.4 µM (active)
same,AC50,[8],4.26 µM (active)
same,outcome,[9],inactive
CC(O)CC(C)(C)O (stereo not given),outcome,[1],inactive
same,outcome,[2],inactive
same,outcome,[3],inactive
same,outcome,[4],inactive
same,outcome,[5],inactive
same,outcome,[6],inactive
same,outcome,[10],inactive
same,outcome,[8],inactive
same,outcome,[9],inactive
O=c1c(-c2ccc(O)cc2)coc2cc(O)cc(O)c12,outcome,[1],inactive
same,outcome,[2],inactive
same,outcome,[3],inactive
same,outcome,[4],inactive
same,outcome,[5],inactive
same,outcome,[6],inactive
same,outcome,[7],inactive
same,AC50,[8],18 µM (active)
same,outcome,[8],inactive
same,outcome,[9],inactive
Cc1ccc2oc(CN(Cc3ccccc3)C(=O)Nc3c(F)cc(F)cc3F)c(-c3ccc(Cl)cc3)c2c1,outcome,[1],inactive
same,AC50,[2],44.2 µM (active)
same,outcome,[3],inactive
same,outcome,[4],inactive
same,outcome,[5],inactive
same,outcome,[6],inactive
same,outcome,[10],inactive
same,outcome,[7],inactive
same,outcome,[8],inactive
same,outcome,[9],inactive
O=C(O)Cc1cc(I)c(Oc2ccc(O)c(I)c2)c(I)c1,AC50,[1],81.7 µM (active)
same,AC50,[2],79.6 µM (active)
same,AC50,[3],95.7 µM (active)
same,AC50,[4],77.9 µM (active)
same,AC50,[5],75 µM (active)
same,outcome,[6],inactive
same,outcome,[10],inactive
same,AC50,[7],2.06 µM (active) and 5.75 µM (active)
same,AC50,[8],899 nM (active) and 4.4 µM (active)
same,AC50,[9],15.9 µM (active)
same,outcome,[9],inactive
CCCCOC(=O)c1ccc(O)cc1,outcome,[1],inactive
same,outcome,[2],inactive
same,outcome,[3],inactive
same,outcome,[4],inactive
same,outcome,[5],inactive
same,outcome,[6],inactive
same,outcome,[7],inactive
same,outcome,[8],inactive
same,outcome,[9],inactive
CCN(Cc1cccc(S(=O)(=O)O)c1)c1ccc(C(=C2C=CC(=[N+](CC)Cc3cccc(S(=O)(=O)O)c3)C=C2)c2ccccc2S(=O)(=O)[O-])cc1,outcome,[1],inactive
same,outcome,[2],inactive
same,outcome,[3],inactive
same,outcome,[4],inactive
same,outcome,[5],inactive
same,outcome,[6],inactive
same,AC50,[7],19.4 µM (active)
same,outcome,[8],inactive
same,outcome,[9],inactive
COCC(C)OCC(C)OCC(C)O (stereo not given),outcome,[1],inactive
same,outcome,[2],inactive
same,outcome,[3],inactive
same,outcome,[4],inactive
same,outcome,[5],inactive
same,outcome,[6],inactive
O=C(O)Cn1c(=O)n(Cc2ccc(Br)cc2F)c(=O)c2ccc(Cl)cc21,AC50,[1],10.3 µM (active)
same,outcome,[2],inactive
same,AC50,[3],17.7 µM (active)
same,outcome,[4],inactive
same,outcome,[5],inactive
same,outcome,[6],inactive
same,outcome,[7],inactive
same,outcome,[8],inactive
same,outcome,[9],inactive
CCCCCCCCOc1ccc(C(=O)c2ccccc2)c(O)c1,outcome,[1],inactive
same,outcome,[2],inactive
same,AC50,[3],20.4 µM (active)
same,outcome,[4],inactive
same,outcome,[5],inactive
same,outcome,[6],inactive
same,outcome,[7],inactive
same,outcome,[8],inactive
same,outcome,[9],inactive
CO[C@H]1/C=C/O[C@@]2(C)Oc3c(C)c(O)c4c(O)c(c(/C=N/N5CCN(C)CC5)c(O)c4c3C2=O)NC(=O)/C(C)=C\C=C\[C@H](C)[C@H](O)[C@@H](C)[C@@H](O)[C@@H](C)[C@H](OC(C)=O)[C@@H]1C,AC50,[1],12 µM (active)
same,outcome,[2],inactive
same,AC50,[3],0.395 µM (active)
same,outcome,[4],inactive
same,outcome,[5],inactive
same,outcome,[6],inactive
same,outcome,[10],inactive
same,outcome,[7],inactive
same,outcome,[8],inactive
same,outcome,[9],inactive
NCc1cccc(C2CCN(C(=O)c3ccc(C#Cc4ccccc4F)o3)CC2)c1,AC50,[1],83.9 µM (active)
same,outcome,[2],inactive
same,AC50,[3],86.3 µM (active)
same,AC50,[4],93.1 µM (active)
same,outcome,[5],inactive
same,AC50,[6],81.4 µM (active)
same,AC50,[7],68.9 µM (active)
same,AC50,[8],86.2 µM (active)
same,AC50,[9],72.2 µM (active)
CC/C(=C(/CC)c1ccc(O)cc1)c1ccc(O)cc1,AC50,[1],21.7 µM (active)
same,outcome,[2],inactive
same,AC50,[3],93.9 µM (active)
same,AC50,[4],76.7 µM (active)
same,AC50,[5],89.9 µM (active)
same,AC50,[6],89.2 µM (active)
same,AC50,[7],62 µM (active) and 73.4 µM (active)
same,AC50,[8],3.29 µM (active) and 5.64 µM (active)
same,outcome,[9],inactive
OC12N=C(c3ccccc3)SC1Cc1cc(Cl)ccc12 (stereo not given),AC50,[1],16.2 µM (active)
same,AC50,[2],26 µM (active)
same,AC50,[3],2.54 µM (active)
same,outcome,[4],inactive
same,AC50,[5],3.94 µM (active)
same,outcome,[6],inactive
same,outcome,[7],inactive
same,AC50,[8],71.5 µM (active)
CN(C)c1ccc(C(=C2C=CC(=[N+](C)C)C=C2)c2ccc(N(C)C)cc2)cc1,AC50,[1],2.48 µM (active)
same,AC50,[2],23.3 µM (active)
same,AC50,[3],16.8 µM (active)
same,AC50,[4],10.4 µM (active)
same,outcome,[5],inactive
same,AC50,[6],9.3 µM (active)
same,AC50,[10],12.3 µM (active)
same,AC50,[7],23.6 µM (active) and 19.1 µM (active) and 23 µM (active)
same,AC50,[8],33.6 µM (active) and 32.8 µM (active) and 7.06 µM (active)
same,AC50,[9],56.6 µM (active) and 17.3 µM (active) and 20.4 µM (active)
